# Compounds with a hit are over-represented: about 0.81% of the library has one in this group of screens.
# SARS PLP yeast: blocks SARS-CoV papain-like protease in a yeast assay; 0.19% of 330,000 active; S. cerevisiae expressing SARS-CoV PLpro, growth rescue; AID 485353; Potency, µM (titrated, usually from 32.9 µM), inactives show at the top dose activity, positive = growth rescue, most hits filed as activators; calls by dose curve; also: 0% is about no effect; nearly all actives have a fitted effect of over 55% in size
# TbPYK inhibitor: T. brucei pyruvate kinase inhibition. TbPYK enzyme, Kinase-Glo Plus ATP luminescence, 45 min. Q57TT1. 0.12% of 410,000 active. Potency, µM (doses to about 76.8 µM), for inactives: at the top dose activity, negative = inhibition, actives largely listed as inhibitors; also: % is scaled to controls: 0 for no effect and ±100 for the full control effect; nearly all actives have a fitted effect of over 50% in size
#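 Luminescence from Kinase-Glo Plus, added after a 45-minute room-temperature reaction, served as the end-point read-out. The enzyme and substrate were preincubated with compound before ADP (130 uM final) initiated turnover. Concentration-effect curves came from normalized qHTS data.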
# AMA1-RON2 inh: inhibitors of Plasmodium falciparum AMA1-RON2 interaction | 0.2% of 360,000 active | AlphaScreen AMA1-biotinylated RON2 peptide binding | Potency, µM (titrated, usually from 58.2 µM), without a hit: at the highest dose activity change, negative = inhibition, most hits filed as inhibitors;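 also: 0% = vehicle wells and -100% = peptide control; nearly all actives have a fitted effect of over 45% in size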
#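 AMA1 (3D7) with his tag at 25 nM final met compounds first, then biotinylated RON2 peptide at 25 nM; detection used donor plus acceptor beads, 10 µg/mL apiece, read by AlphaScreen after 30 min at room temperature.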
# RE007 growth inh: less growth of the S. pombe RE007 Vpr strain; S. pombe RE007 Vpr strain, BacTiter-Glo ATP luminescence, 24 h; Potency, µM (doses to about 92.2 µM), without a hit: at the highest dose activity change, negative = less growth, usual class: inhibitors; 0.21% of 360,000 active; AID 651644; active = well fitted falling curve with a large enough effect; inconclusive = small, poorly fitted or top-dose-only effect; inactive = no such curve, though single readings can be large or run the other way; also: % is scaled to controls: 0 for no effect and ±100 for the full control effect; nearly all actives have a fitted effect of over 50% in size
#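 Fission yeast strain RE007, carrying one chromosomally integrated HIV-1 vpr copy, was seeded at OD 0.01 in PMG+AL medium with 23 nL pinned compound. After 24 h at 30 °C and 99% humidity, viability was read by BacTiter-Glo luminescence.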
# LmPK inh: inhibitors of Leishmania mexicana pyruvate kinase | Q27686 | purified LmPK, Kinase-Glo ATP luminescence, 1 h | Potency, µM (top dose mostly 57.5 µM), for inactives: at the highest dose activity change, negative = inhibition, usual class: inhibitors | 0.37% of 290,000 active | AID 1721; also: % is scaled to controls: 0 for no effect and ±100 for the full control effect
# Target sequence (Q27686 whole entry, looked up): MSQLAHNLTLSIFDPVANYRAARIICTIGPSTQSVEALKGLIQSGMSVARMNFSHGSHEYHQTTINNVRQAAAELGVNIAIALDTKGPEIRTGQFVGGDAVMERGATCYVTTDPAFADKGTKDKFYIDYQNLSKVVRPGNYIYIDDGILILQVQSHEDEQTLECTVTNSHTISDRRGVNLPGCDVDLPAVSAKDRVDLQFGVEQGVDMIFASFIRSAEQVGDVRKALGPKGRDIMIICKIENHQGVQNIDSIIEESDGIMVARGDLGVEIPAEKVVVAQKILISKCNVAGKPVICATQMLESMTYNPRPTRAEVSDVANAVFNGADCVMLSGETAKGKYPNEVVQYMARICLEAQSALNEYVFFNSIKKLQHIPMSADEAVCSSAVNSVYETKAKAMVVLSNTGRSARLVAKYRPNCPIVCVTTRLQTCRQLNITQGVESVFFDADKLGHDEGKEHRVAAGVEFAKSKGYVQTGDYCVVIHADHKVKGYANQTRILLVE
#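 Kinase-Glo luminescence read after 1 h RT reaction of 0.1 nM LmPK with 0.5 mM PEP and 0.1 mM ADP. Activity scaled between uninhibited and enzyme-free controls.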
# * marks the source's active call; other numbers are inactive results; ? = inconclusive; · = no result shown; [ ] = remark or other dose. Unless noted, calls follow the shape of the dose curve; as a rule, active = well fitted curve in the direction sought with a large enough effect; inconclusive = small, poorly fitted or top-dose-only effect, or another doubt; inactive = no such curve, though single readings can be large; an effect the other way counts as inactive or inconclusive. Potency is read from the fitted curve at half-maximal effect.
SMILES,SARS PLP yeast,TbPYK inhibitor,AMA1-RON2 inh,RE007 growth inh,LmPK inh
CN1/C(=C\C=C2/SC(=S)N(CC(=O)O)C2=O)C(C)(C)c2ccccc21,0%,-11%,20µM*,24%,-28%
Cc1ccc(C(C[N+](=O)[O-])c2c(C)[nH]n(-c3ccccc3)c2=O)cc1 (configuration not stated),-3%,5%,-4%,20µM*,0%
COC(=O)c1ccc(N2C(=O)CC(N3CCOCC3)C2=O)cc1 (configuration not stated),-24%,7%,8%,28µM*,1%
Cc1nc2nc(-c3ccc(F)cc3)cn2nc1C,-2%,?,6%,·,?
Cc1ccc(/C=C/C(=O)Nc2ccc(S(N)(=O)=O)cc2)o1,1%,?,-4%,-4%,-16%
Cc1cc(N2CCOCC2)ccc1/C=C1/SC(=O)NC1=O,7%,?,-9%,10%,16µM*
CC1=CC(=O)C(Sc2ccc(C)cc2)=CC1=O,·,7.1µM*,13µM*,22µM*,·
COc1ccc(NCc2nnc(SCc3ccc(Cl)cc3)n2-c2ccccc2)cc1,-43%,2%,20µM*,-6%,-2%
CC(C)(C)c1ccc(C(=O)Cn2nc(C(=O)O)c3ccccc3c2=O)cc1,0%,2%,7%,-22%,1%
C=Cc1ccc(CN2C(=O)N(c3ccc(CC)cc3)S(=O)(=O)c3ccccc32)cc1,·,-4%,·,·,·
O=C(Nc1ccc(C(=O)N2CCCCC2)cc1)c1ccccc1,·,?,15%,-12%,·
Cn1c(=O)c2cc(NC(=O)NCc3ccccc3)ccc2n1Cc1ccc(Cl)cc1,·,2%,-9%,2%,·
O=C(Nc1cccc(Oc2ccccc2)c1)C1Cc2c(-c3ccccc3)ccnc2O1 (configuration not stated),·,1%,-2%,-26%[18.4 µM],·
CCn1c(=O)c2sccc2n2c(CCCC(=O)Nc3ccc(Oc4ccccc4)cc3)nnc12,·,-9%,·,·,·
Cc1onc(-c2ccccc2)c1-c1n[nH]c(=S)n1-c1ccccc1Cl,-3%,?,39%,-7%,18µM*
Cc1cccc(/C(N)=N/OC(=O)c2ccc3c(c2)OCO3)c1,-115%,?,-7%[11.6 µM],35µM*,4.5µM*
O=C(/C=C/c1cccnc1)c1ccc(O)cc1,0%,-5%,-17%,-2%,-13%
CCOC(=O)CSc1nc2sc3c(c2c(=O)n1Cc1ccccc1)CCC(C(C)(C)C)C3 (configuration not stated),·,-1%,·,·,·
COc1ccc(CNCC(O)COc2ccc3[nH]c(=O)ccc3c2)cc1OC (configuration not stated),·,-6%,·,·,·
CN1c2cc(O)c(N=NC(N)=O)cc2CC1S(=O)(=O)O (configuration not stated),·,2%,·,·,·
c1coc(-c2nc(-c3ccco3)c(-c3ccco3)nc2-c2ccco2)c1,7%,-12%,9.5µM*,-7%,16%
CC(C)C(=O)NC(c1ccco1)c1ccc2cccnc2c1O (configuration not stated),?,-10%,20µM*,-25%,1%
CN(c1nccc(=O)[nH]1)C1CCN(c2nc3ccccc3n2Cc2ccc(F)cc2)CC1,·,7%,·,·,·
Nc1nnnn1-c1ccccc1,·,0%,·,·,·
CCCCCCCCCCOc1cc2c(=O)c(C(=O)OCC)c[nH]c2cc1OCC,·,4%,·,·,·
SMILES,SARS PLP yeast,TbPYK inhibitor,AMA1-RON2 inh,RE007 growth inh,LmPK inh
N/C(=N/OC(=O)c1ccccc1Cl)c1nonc1N,0%,?,-19%,28µM*,1%[11.5 µM]
COc1ccc(OC)c(NC2c3ccccc3C(=O)N2Cc2ccc3c(c2)OCO3)c1 (configuration not stated),-9%,?,16µM*,6%,3%
Cc1cc(Cl)ccc1OCc1n[nH]c(=S)n1C1CCCCC1,-26%,?,76%,-18%,13µM*
Cc1ccc(NC2=C(NC(=O)c3ccccc3)C(=O)c3ccccc3C2=O)cc1Cl,-48%,?,?,?,7.1µM*
C=CCn1c(-c2cccc3ccccc23)n[nH]c1=S,?,·,-10%,3%[3.69 µM],8.9µM*
CCNC(=O)CN(c1ccc(Cl)cc1)S(=O)(=O)c1ccccc1,-19%,-3%,-11%,34%,8%
CN(C)c1ccc(N=Nc2ccccc2C(=O)OCC(=O)NC2CCCC2)cc1,-54%,-20%,7.9µM*,-10%,-8%
CC#CCN1c2ccccc2[C@]23C[C@@H](C(=O)OC)N(S(=O)(=O)c4ccc([N+](=O)[O-])cc4)C2=NC(C(=O)OC)=C(C(=O)OC)[C@H]13,·,·,·,·,0%[11.5 µM]
CCc1ccc(CN(Cc2ccco2)c2cnc(S(C)(=O)=O)nc2C(=O)Nc2ccccc2Cl)cc1,·,2%,·,·,·
c1csc(-c2nc3ccccc3[nH]2)c1,-49%,1%,12%,-8%,?
CCOC(=O)CSc1nc2ccccc2c(=O)n1C1CCCC1,-9%,4%,5%,10%,6%
Cc1ccc(NC(=O)c2nc[nH]c2C(=O)NCCCCNC(=O)c2[nH]cnc2C(=O)Nc2ccc(C)cc2)cc1,3%,-5%,48%,1%,·
CCCOC(=O)c1ccc(NC(=O)C2C3C=CC(O3)C2C(=O)O)cc1 (configuration not stated),-16%,-14%,1%,13µM*,1%
CNC(=O)CC12CC3CC(CC(C3)C1)C2,?,-13%,-4%,11%,8%
c1ccc(-c2nc(-c3ccncc3)no2)cc1,·,-14%,-6%,-19%,14µM*
COc1ccc(Br)cc1/C=N/N1CCN(Cc2ccccc2Cl)CC1,0%,-5%,8.9µM*,-3%,16%
COc1ccc(N2C(=O)CC(N(C)CCc3ccc(OC)c(OC)c3)C2=O)cc1 (configuration not stated),-2%,4%,5%,22µM*,4%
COC(=O)Cc1c[nH]c2cccc(OCC(O)CN(Cc3ccc([N+](=O)[O-])cc3)C(C)(C)C)c12 (configuration not stated),-4%,6%,?,-4%,-1%
Cc1ccc(Cl)cc1N(CC(=O)NC(C)c1ccccc1)S(C)(=O)=O (configuration not stated),-3%,5%,5%,-7%,-6%
CCOc1ccc(-c2cn(-c3ccccc3OC)c(=S)[nH]2)cc1,1%,-21%,39%,-6%,4%
CN(C)c1ccc(C=C2C=Cc3ccccc32)cc1,·,-7%,?,-30%,·
Cc1ccc(-n2c(CC#N)n[nH]c2=S)c(C)c1,2%,?,63%,-3%,?
Fc1ccccc1SCc1nnc(-c2ccccc2Br)o1,-15%,32µM*,30%,10%,-17%
COc1cc(-c2nnc(SCC(=O)c3ccc(C)cc3)o2)cc(OC)c1OC,-3%,1%,-5%,-4%,1%
C=CCn1c(Cc2c[nH]c3ccccc23)n[nH]c1=S,6%,13µM*,56%,6%,-20%
COc1ccc(CNC(=O)c2cccc(NC(=O)N3CCSc4ncccc43)c2)cc1,·,-4%[15.4 µM],·,·,·
CC(=O)O[C@@H]1C(=O)O[C@H]2[C@@H]1OC(=O)[C@@H]2OC(C)=O,·,1%,·,·,·

# High-throughput results deposited in PubChem by National Center for Advancing Translational Sciences (NCATS).
